Test results from PubChem BioAssay (NCATS).
Results filed as inconclusive are left out. Where a call stands in place of a potency, no number is given. Values without a mark were called inactive. Calls of active or inactive are those of the source. Unless noted, calls follow the shape of the full dose curve.

How the values were obtained:
[1] = Cytotoxicity counterscreen for inhibitors of SARS-CoV-2 cell entry (AID 1645845); conditions: outcome: dose series up to 57.1 µM unless noted; also: nearly all actives have a fitted effect of over 50% in size; as to activity change, negative = cytotoxicity: series mostly up to about 57 µM
In short: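 Expi293F/hACE2 cells seeded overnight; cpd pin-transferred in DMSO, 1 h preincubation, + media, 48 h 37 C 5% CO2; ATPLite 1step luminescence; normalized to cells and no cells.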

[2] = Confirmatory qHTS to identify inhibitors of SARS-CoV-2 cell entry (AID 1645844); conditions: SARS-CoV-2 pseudotyped particle cell entry, luciferase; also: potency is read from the fitted curve at half-maximal effect; nearly all actives have a fitted effect of over 45% in size
In short: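 HEK293-ACE2 cells (Expi293F stably expressing human ACE2) were pretreated with compounds for 1 hr at 37C, then infected with MLV-based particles carrying Wuhan-Hu-1 spike (C-terminal 19-aa truncation). Luciferase luminescence read after 48 hr; normalized to spike PP (100%) and bald PP (0%).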

[3] = VSVG counterscreen qHTS to identify inhibitors of SARS-CoV-2 cell entry (AID 1645847); conditions: VSV-G pseudotyped particle entry, luciferase; also: potency is read from the fitted curve at half-maximal effect; nearly all actives have a fitted effect of over 65% in size
In short: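 Expi293F/hACE2 cells, overnight plating; cpd 1 h, 37C/5% CO2; + VSV-G PP (MLV pseudotyping), 48 h; supernatant removed, Bright-Glo luciferase read. Norm: VSV-G PP and bald PP wells.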

Papain (Carica papaya) = Papain (Carica papaya) (UniProt P00784); assay: Primary qHTS assay for inhibitors of the protease papain (AID 1645873; active = well fitted curve in the direction sought with a large enough effect; an effect the other way counts as inactive or inconclusive;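 also: papain turnover of Z-FR-AMC read as the AMC fluorescence gain over 10 min; series mostly up to about 50 µM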)
[4] = Primary qHTS for inhibitors of nuclear receptor binding SET domain protein 2 (NSD2) in an isogenic RCH-ACV NSD2 p.E1099K mutant (9B) (AID 1645876; active = well fitted curve in the direction sought with a large enough effect; an effect the other way counts as inactive or inconclusive; also: nearly all actives have a fitted effect of over 70% in size)
[5] = Primary qHTS for inhibitors of nuclear receptor binding SET domain protein 2 (NSD2) in an RCH-ACV wild type WT cells (2C) (AID 1645877; active = well fitted curve in the direction sought with a large enough effect; an effect the other way counts as inactive or inconclusive; also: nearly all actives have a fitted effect of over 70% in size)
[6] = molecular target: Rap guanine nucleotide exchange factor 3 (Homo sapiens) (UniProt O95398); assay: Confirmatory qHTS for antagonist of cAMP-regulated guanine nucleotide exchange factor 3 (EPAC1) (AID 1645880; active = well fitted curve in the direction sought with a large enough effect; an effect the other way counts as inactive or inconclusive; also: nearly all actives have a fitted effect of over 55% in size)
In short: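 Nucleotide exchange uses 100 nM EPAC1, 250 nM RAP1B-BODIPY-GDP and 50 uM GDP, with compounds in a concentration-titration series. After 5 min at room temperature, fluorescence (480 nm ex/540 nm em) is read every 5 min for 30 min. Data are normalized to control ATA and DMSO.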

[7] = molecular target: Rap guanine nucleotide exchange factor 3 (Homo sapiens) (UniProt O95398); assay: Confirmatory qHTS for agonist of cAMP-regulated guanine nucleotide exchange factor 3 (EPAC1) (AID 1645881; active = well fitted curve in the direction sought with a large enough effect; an effect the other way counts as inactive or inconclusive;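 also: EPAC1 catalysed release of BODIPY-GDP from Rap1B seen as fluorescence loss; nearly all actives have a fitted effect of over 75% in size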)
[8] = molecular target: Rap guanine nucleotide exchange factor 4 (Homo sapiens) (UniProt Q8WZA2); assay: Confirmatory qHTS for agonist of cAMP-regulated guanine nucleotide exchange factor 4 (EPAC2) (AID 1645884; active = well fitted curve in the direction sought with a large enough effect; an effect the other way counts as inactive or inconclusive;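 also: nucleotide exchange releases bodipy-GDP from Rap1 and this lowers its fluorescence; nearly all actives have a fitted effect of over 65% in size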)
[9] = molecular target: Rap guanine nucleotide exchange factor 4 (Homo sapiens) (UniProt Q8WZA2); assay: Confirmatory qHTS for antagonist of cAMP-regulated guanine nucleotide exchange factor 4 (EPAC2) (AID 1645885; active = well fitted curve in the direction sought with a large enough effect; an effect the other way counts as inactive or inconclusive; also: nearly all actives have a fitted effect of over 25% in size)

Chain of Papain (Carica papaya) (P00784 whole entry, looked up, the tested form may be a part): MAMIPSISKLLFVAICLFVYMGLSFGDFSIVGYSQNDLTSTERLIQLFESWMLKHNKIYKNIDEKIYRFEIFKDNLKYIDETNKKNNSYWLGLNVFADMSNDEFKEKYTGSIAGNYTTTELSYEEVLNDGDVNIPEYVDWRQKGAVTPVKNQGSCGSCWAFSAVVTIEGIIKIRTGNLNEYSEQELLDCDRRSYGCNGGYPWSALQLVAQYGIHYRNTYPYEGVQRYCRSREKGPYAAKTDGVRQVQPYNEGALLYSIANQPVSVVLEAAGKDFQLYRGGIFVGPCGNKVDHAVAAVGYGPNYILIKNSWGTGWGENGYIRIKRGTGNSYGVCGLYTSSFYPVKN
Chain of Rap guanine nucleotide exchange factor 3 (Homo sapiens) (O95398 whole entry, looked up): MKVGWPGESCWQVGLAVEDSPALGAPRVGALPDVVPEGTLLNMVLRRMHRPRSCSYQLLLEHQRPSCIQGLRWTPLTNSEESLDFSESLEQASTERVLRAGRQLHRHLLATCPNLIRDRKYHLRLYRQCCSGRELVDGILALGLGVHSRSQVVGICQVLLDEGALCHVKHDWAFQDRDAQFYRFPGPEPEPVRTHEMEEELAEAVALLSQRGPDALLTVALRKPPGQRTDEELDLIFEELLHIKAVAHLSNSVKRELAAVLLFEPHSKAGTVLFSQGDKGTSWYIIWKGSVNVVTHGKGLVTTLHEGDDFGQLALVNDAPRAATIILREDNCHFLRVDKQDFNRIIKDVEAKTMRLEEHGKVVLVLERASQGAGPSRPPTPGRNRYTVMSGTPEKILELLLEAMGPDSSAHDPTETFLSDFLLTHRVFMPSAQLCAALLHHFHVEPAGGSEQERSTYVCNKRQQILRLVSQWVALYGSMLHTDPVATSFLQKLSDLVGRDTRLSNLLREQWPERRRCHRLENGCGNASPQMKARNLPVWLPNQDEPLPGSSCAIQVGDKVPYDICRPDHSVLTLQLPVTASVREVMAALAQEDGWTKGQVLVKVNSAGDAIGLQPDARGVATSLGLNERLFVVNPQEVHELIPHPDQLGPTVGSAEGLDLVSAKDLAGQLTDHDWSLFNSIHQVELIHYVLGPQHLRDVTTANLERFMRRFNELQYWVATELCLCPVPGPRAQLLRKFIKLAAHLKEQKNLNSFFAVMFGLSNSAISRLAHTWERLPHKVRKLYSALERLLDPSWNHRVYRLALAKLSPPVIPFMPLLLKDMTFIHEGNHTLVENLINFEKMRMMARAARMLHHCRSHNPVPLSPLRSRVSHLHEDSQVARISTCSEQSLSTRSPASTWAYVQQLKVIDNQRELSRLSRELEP
Chain of Rap guanine nucleotide exchange factor 4 (Homo sapiens) (Q8WZA2 whole entry, looked up): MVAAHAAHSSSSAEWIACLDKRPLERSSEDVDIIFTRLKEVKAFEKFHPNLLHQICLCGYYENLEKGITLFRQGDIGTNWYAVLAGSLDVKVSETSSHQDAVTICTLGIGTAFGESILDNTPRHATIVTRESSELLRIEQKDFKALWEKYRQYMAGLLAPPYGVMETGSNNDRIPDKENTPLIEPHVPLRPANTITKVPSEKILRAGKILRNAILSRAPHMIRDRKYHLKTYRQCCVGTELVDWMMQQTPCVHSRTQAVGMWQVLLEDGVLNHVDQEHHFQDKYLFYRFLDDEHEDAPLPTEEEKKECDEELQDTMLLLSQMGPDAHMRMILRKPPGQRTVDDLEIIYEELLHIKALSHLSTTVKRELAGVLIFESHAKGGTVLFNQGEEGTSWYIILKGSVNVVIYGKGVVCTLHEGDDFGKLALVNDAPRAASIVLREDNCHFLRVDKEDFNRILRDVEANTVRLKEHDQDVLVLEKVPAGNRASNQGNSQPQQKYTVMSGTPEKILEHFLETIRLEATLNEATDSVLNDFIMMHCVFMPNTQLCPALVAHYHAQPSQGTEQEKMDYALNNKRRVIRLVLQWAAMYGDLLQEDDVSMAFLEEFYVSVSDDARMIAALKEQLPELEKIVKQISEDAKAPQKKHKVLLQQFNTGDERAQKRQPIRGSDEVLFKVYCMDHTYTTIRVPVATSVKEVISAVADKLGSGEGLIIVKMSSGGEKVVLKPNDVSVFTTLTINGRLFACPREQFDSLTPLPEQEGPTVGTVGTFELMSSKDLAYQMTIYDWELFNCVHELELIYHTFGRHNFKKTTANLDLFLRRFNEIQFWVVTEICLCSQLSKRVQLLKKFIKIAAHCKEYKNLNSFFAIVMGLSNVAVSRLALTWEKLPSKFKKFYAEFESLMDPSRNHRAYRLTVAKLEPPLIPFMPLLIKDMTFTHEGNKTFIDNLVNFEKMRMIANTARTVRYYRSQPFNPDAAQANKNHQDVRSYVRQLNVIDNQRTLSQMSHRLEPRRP

With `CC(C)CCON=O` the outcome [1] was “inactive”.

With `O=P(O)(O)C(Cl)(Cl)P(=O)(O)O` the activity change, negative = cytotoxicity [1] was 3.8% [at 5.25 µM].

In the case of `CCNC1(c2cccs2)CCCCC1=O` (configuration not stated), the outcome [1] is reported as “inactive”.

In the case of `CCC(=O)O[C@@](Cc1ccccc1)(c1ccccc1)[C@@H](C)CN(C)C`, the outcome [1] is reported as “inactive”.

In the case of `FC(F)OC(F)(F)C(F)Cl` (configuration not stated), the outcome [1] is reported as “inactive”.

With `C[C@]12CC[C@H](OS(=O)(=O)O)CC1=CC[C@@H]1[C@@H]2CC[C@]2(C)C(=O)CC[C@@H]12` the outcome [1] was “inactive”.

For `C[C@@H](CO)NC(=O)[C@@H]1C=C2c3cccc4[nH]cc(c34)C[C@H]2N(C)C1`, the outcome [1] was “inactive”.

For `O=[N+]([O-])c1cc(I)c(O)c(I)c1`, the outcome [1] was “inactive”.

For `CCCC(=O)OC(C(Cl)(Cl)Cl)P(=O)(OC)OC` (configuration not stated), the outcome [1] was “inactive [at 114 µM]”.

For `CC[C@H](C)[C@H]1O[C@]2(C=C[C@@H]1C)C[C@@H]1C[C@@H](C/C=C(\C)[C@@H](O[C@H]3C[C@H](OC)[C@@H](O[C@H]4C[C@H](OC)[C@@H](O)[C@H](C)O4)[C@H](C)O3)[C@@H](C)/C=C/C=C3\CO[C@@H]4[C@H](O)C(C)=C[C@@H](C(=O)O1)[C@]34O)O2`, the Potency [2] was 21.5 µM (active) and the Potency [3] was 12.1 µM (active).

For `CC(C)(O)[C@@H]1[C@H]2OC(=O)[C@@H]1[C@]1(O)C[C@H]3O[C@]34C(=O)O[C@H]2[C@]14C`, the outcome [1] was “inactive”.

With `CCC1C(C)=NN=C(c2ccc(OC)c(OC)c2)c2cc(OC)c(OC)cc21` (configuration not stated) the outcome [1] was “inactive”.

For `Oc1ccc2c3c1O[C@H]1[C@@H](O)CC[C@@]4(O)[C@@H](C2)N(CC2CCC2)CC[C@]314`, the outcome [1] was “inactive”.

For `Cc1ccccc1-n1c(CF)nc2ccc(N)cc2c1=O`, the outcome [1] was “inactive”.

With `CCC1(CC)C(=O)NC(=O)N(C)C1=O` the outcome [1] was “inactive”.

In the case of `C[N+]1(C)CCCCC1COC(=O)C(O)(c1ccccc1)c1ccccc1` (configuration not stated), the outcome [1] is reported as “inactive”.

For `CCCCCCCCCC(=O)O[C@H]1CC[C@H]2[C@@H]3CCC4=CC(=O)CC[C@]4(C)[C@H]3CC[C@]12C`, the outcome [1] was “inactive”.

For `CCCCC[C@@H](O)C1C(=O)OC(C)[C@H](O)/C=C/C=C/C=C/C=C/C=C(\C)C(O)C(O)C(O)C[C@H](O)C[C@H](O)C[C@H](O)C[C@H](O)C[C@@H]1O` (some centres not stated), the outcome [1] was “inactive”.

For `CCCCCCC(=O)O[C@H]1CC[C@H]2[C@@H]3CC[C@H]4CC(=O)C=C(C)[C@]4(C)[C@H]3CC[C@]12C`, the outcome [1] was “inactive”.

In the case of `CC1=C2C[C@H]3[C@@H](CC=C4C[C@@H](O)CC[C@@]43C)[C@@H]2CC[C@]12O[C@@H]1C[C@H](C)CN[C@H]1[C@H]2C`, the outcome [1] is reported as “inactive”.

For `O=C(OCCN1CCCCC1)C(O)(c1ccccc1)c1ccccc1`, the outcome [1] was “inactive”.

For `CCCN(CCC)C1Cc2cc(OC)c(OC)cc2C1`, the Potency (Papain (Carica papaya)) was “inactive”.

With `CC[C@H]1CN2CC[C@H]1C[C@@H]2[C@@H](O)c1ccnc2ccc(OC)cc12` the outcome [1] was “inactive”, the Potency [4] was “inactive” and the Potency [5] was “inactive”.

For `O=C(NC1CN2CCC1CC2)c1cc2ccoc2cn1` (configuration not stated), the Potency (Papain (Carica papaya)) was “inactive”.

For `CC[N+](C)(CC)CCOC(=O)C(O)(c1ccccc1)c1ccccc1`, the outcome [1] was “inactive”.

With `CC(C)(O)[C@@H]1C2OC(=O)[C@@H]1[C@]1(O)C[C@H]3O[C@]34C(=O)O[C@H]2[C@]14C` (tested in a mixture with another compound) the Potency (Papain (Carica papaya)) was “inactive”.

In the case of `C[C@H]1C2Cc3ccc(O)cc3[C@@]1(C)CCN2CC1CC1`, the Potency (Papain (Carica papaya)) is reported as “inactive”.

With `O=c1[nH]cc(N(CCCl)CCCl)c(=O)[nH]1` the outcome [1] was “inactive”, the outcome [6] was “inactive” and the Potency [7] was “inactive”. The Potency [8] was “inactive” and the Potency [9] was “inactive”.

In the case of `CCOC(=O)c1ccccc1C(=O)OCC`, the outcome [1] is reported as “inactive”.

In the case of `CC(C)(C)c1o[nH]c(=O)c1CC(N)C(=O)O` (configuration not stated), the Potency (Papain (Carica papaya)) is reported as “inactive”.
